Molecules are shown by their SMILES. Hit rate of the full screen: of about 63,000 compounds, about 1,100 (1.7%) were called active. This is one part of a sample in which actives are shown more often than they occur. Results with a measured potency or affinity are listed apart. Unmarked numbers belong to inactive results. Rule as the data show it: active = cytotoxicity above about 50%; inactive = the rest.

This experiment can be described thus: HPDE-C7 pancreatic duct cell viability loss – fluorescence, HTS (AID 430).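 Also: cells exposed to compound for 48 hours before viability readout; 0% = vehicle and 100% = reference cytotoxic drug.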 The following applies: HPDE-C7 pancreatic duct cells viability, at 10 µM, stronger effect = higher value.
For `O=C1c2oc3ccc(Cl)cc3c(=O)c2C(c2cccc(Br)c2)N1CCO` (stereo unspecified), the cytotoxicity was 0.8%.

Regarding `CCOC(=O)N1CCN(C(=O)c2ccc3c(c2)sc2nc(-c4ccccc4)cn23)CC1`, the cytotoxicity was 2.8%. As for `COc1ccccc1N(CC(=O)Nc1ccc2c(c1)OCO2)S(=O)(=O)c1ccccc1`, the figure is 7.5%. The same measure for `O=C(Nc1ccncc1)C1CCCN(S(=O)(=O)c2cccc3cccnc23)C1` (stereo unspecified): 53.3% (active); for `CC(=O)c1c(C)[nH]c(C(=O)OCC(=O)Nc2cc(C)on2)c1C`: 7.8%; for `COC(=O)C1=C(CSCc2ccco2)NC(=O)NC1c1cc(C)ccc1C` (stereo unspecified): -3.6%. For `COc1ccc(N2C(=O)CSC23C(=O)Nc2ccccc23)cc1OC` (stereo unspecified), the cytotoxicity was -18.4%. Turning to `COc1ccc(C(C)=O)cc1COC(=O)c1ccc(S(=O)(=O)N2CCOCC2)cc1`, the cytotoxicity is 21%. For `O=C1C=C(O)CC(c2ccc(Cl)cc2)C1` (stereo unspecified), the cytotoxicity was 31.1%. The same measure for `Cc1cccc(Nc2ccccc2)c1`: -12.8%; for `COc1cnn(-c2ccccc2)c(=O)c1N(C)C`: -1.2%.

As for `COCCNC(=O)c1c(N)n(CCCn2ccnc2)c2nc3ccccc3nc12`, the cytotoxicity is 7%. Regarding `CC(=NCc1ccccc1)C1=C(O)COC1=O`, the cytotoxicity is 2.9%. As for `O=C(Nc1ccc(N2CCOCC2)c(Cl)c1)c1ncn[nH]1`, the figure is -2.8%; as for `CC(C)(C)c1[nH]nc2c1C(c1cccnc1)C(C#N)=C(N)O2` (stereo unspecified), -9.6%; as for `CC1CN(c2nc3ccccn3c(=O)c2/C=C(\C#N)S(=O)(=O)c2ccccc2)CC(C)O1` (stereo unspecified), -12.3%. As for `CCN(CCCNC(=O)CC(C(=O)N1CCc2ccccc21)n1ccnc1)c1ccccc1` (stereo unspecified), the figure is -6.9%; as for `COc1ccc(CNC(=O)C2CCN(S(=O)(=O)c3cccc4cccnc34)CC2)cc1`, 2%.

For `COc1ccc2nc(Nc3nc(C)c(C(C)=O)s3)sc2c1`, the cytotoxicity is 18.2%. With `CCn1ncc(C2=NOC(C(=O)NCCc3ccccc3)C2)c1C` (stereo unspecified), the cytotoxicity was -13.2%. As for `COc1ccc(NC(C)=O)cc1NC(=O)CSc1nnc(-c2ccccc2)n1N`, the cytotoxicity was -1.2%. The same measure for `COc1cc(CN2CCSCC2)cc(OC)c1OC`: -9.5%.

As to `O=C(NCc1ccco1)c1cc(-c2ccc(Cl)cc2)on1`, the cytotoxicity was 5.9%.

`O=C(c1ccccc1F)N1CCN(S(=O)(=O)c2ccc(S(=O)(=O)N3CCCCC3)cc2)CC1`: the cytotoxicity was -2.6%. The same measure for `CCOc1ccccc1C1CC(=O)Nc2cc3c(cc21)OCCO3` (stereo unspecified): 51.1% (active). The same measure for `CN(CC(O)COc1ccc(OCC(O)CN(C)C2CCCCC2)cc1)C1CCCCC1` (stereo unspecified): 7.7%; for `NC(=O)CSc1nnc(Cn2c(=O)sc3ccccc32)n1-c1ccccc1`: 3.5%.

On to `COCCNc1oc(-c2ccccc2Cl)nc1C#N`, for which the cytotoxicity is -6%. The same measure for `COc1ccccc1-c1cc(C(F)(F)F)nc(S(=O)(=O)CCCC(=O)N2CCCCC2C)n1` (stereo unspecified): 88.8% (active); for `O=c1[nH]cnc2c1oc1ccccc12`: 1.3%; for `CC(=O)c1cccc(NC2c3ccccc3C(=O)N2Cc2ccc3c(c2)OCO3)c1` (stereo unspecified): 11.4%. Turning to `CN1C(=O)C2(c3ccccc31)N(C)CC(c1ccccn1)C21SC(=S)N(Cc2ccco2)C1=O` (stereo unspecified), the cytotoxicity was -9.5%. For `CCc1c(C)nc2ncnn2c1NCCc1ccc(OC)cc1`, the cytotoxicity is 64.9% (active). In the case of `COc1ccc(C(=O)NCCn2cc(SCC(=O)Nc3cc(C)on3)c3ccccc32)cc1OC`, the cytotoxicity was -41%.

Take `c1ccc(-c2noc(CN3CCN(c4ccccc4)CC3)n2)cc1`: the cytotoxicity is -1.5%. In the case of `c1ccc(-n2c(-c3ccncc3)nnc2-c2ccco2)cc1`, the cytotoxicity is -33.8%. For `Cc1cccn2c(=O)c3cc(C(=O)N4CCc5ccccc54)n(C)c3nc12`, the cytotoxicity is 10.4%. As for `Cn1c(=O)cc(OCC(=O)N2CCCc3ccccc32)c2ccccc21`, the figure is -9.1%; as for `NS(=O)(=O)c1ccc(S(=O)(=O)N(Cc2ccccc2F)CC2CCCO2)cc1` (stereo unspecified), -0.3%. As for `CC(=O)Nc1ccc(S(=O)(=O)N(CC(=O)O)Cc2ccccc2)cc1`, the figure is -8.5%; as for `O=C(O)C1C2C=CC3(CN(Cc4ccccn4)C(=O)C13)O2` (stereo unspecified), 63.6% (active); as for `CCOC(=O)c1sc(NC(=O)c2ccc(S(=O)(=O)N3CCOCC3)cc2)cc1C`, -2.3%. In the case of `COc1ccc(N2CCN(C(=O)c3ccc(-n4nc(C)cc4C)cc3)CC2)cc1`, the cytotoxicity was -4.7%. The same measure for `Fc1ccc(-n2c(-c3ccco3)nc3nc4ccccc4nc32)cc1`: -1.1%. Take `COc1cc(C2C(C#N)=C(N)Oc3cc(N)ccc32)cc(OC)c1OC` (stereo unspecified): the cytotoxicity is 58.5% (active). The same measure for `O=C(O)CCC1COc2ccccc2O1` (stereo unspecified): -3.3%. The same measure for `CCCCc1ccc(CC(=O)O)cc1`: -6.3%. As for `CCOc1ccccc1C1NC(=O)NC(C)=C1C(=O)OC1CCCCC1` (stereo unspecified), the figure is 1.9%; as for `Cc1cc(C)c2c(CN3CCN(C/C=C/c4ccccc4)CC3)cc(=O)oc2c1`, 69.9% (active).

Regarding `COc1cccc(CNC(=O)C2CCN(S(=O)(=O)c3ccc4c(c3)CCC(=O)N4)CC2)c1`, the cytotoxicity is -2.9%. For the molecule `CCn1c(=O)c(C(=O)Nc2cccnc2)c(O)c2ccccc21`, the cytotoxicity was 15.8%. The same measure for `CN(Cc1nnc(SCC(=O)NCCc2ccccc2)n1C)S(=O)(=O)c1ccccc1`: -11.2%; for `Cn1c(CNC(=O)c2ccc(F)cc2)nc2ccccc21`: 0.8%.

As to `C=CCOC(=O)C1=C(C)OC(N)=C(C#N)C1c1ccccc1F` (stereo unspecified), the cytotoxicity is 6.1%. As for `Cc1[nH]c2ccccc2c1C(=O)CN1CCCCC1CCO` (stereo unspecified), the figure is -11.2%. For `Cc1cc(-c2cc(-c3ccc(Cl)cc3)nc(N)c2C#N)co1`, the cytotoxicity was 77.8% (active). Regarding `O=c1n(Cc2ccccc2Cl)c2sc3c(c2c2ncnn12)CCCC3`, the cytotoxicity is -20.8%. Take `COc1ccc(S(=O)(=O)NCCSc2ccc(C)cc2)cc1OC`: the cytotoxicity is 12.8%.

`NC(=O)c1cc2ccc(O)cc2oc1=NCc1ccccc1`: the cytotoxicity is -0.1%. As for `COc1ccc(NC(=O)c2cnc3ccccn3c2=O)c(OC)c1`, the figure is 1%.

With `COc1cccc(C2=CC(c3ccc(OC)c(OC)c3OC)n3nnnc3N2)c1` (stereo unspecified), the cytotoxicity was -3.9%. The same measure for `CC1(C)Cc2noc(N)c2C(C)(C)N1OC(=O)c1ccccc1`: -5.7%; for `CN1CCN(c2nc(Nc3cccc(C(F)(F)F)c3)nc(N3CCOCC3)n2)CC1`: 65.4% (active). The same measure for `COc1cccc(N2CCN(Cc3nc4ccccc4c(=O)[nH]3)CC2)c1`: -2.6%; for `COc1ccc(S(=O)(=O)N(CC(=O)O)c2ccc(C)cc2)cc1`: -20.8%. As for `CC(C)Cn1c(=O)c(C(=O)Nc2cnccn2)c(O)c2ccccc21`, the figure is 29.3%. With `O=C1NC(c2ccccc2)(C(F)(F)F)SC2=NCCCN12` (stereo unspecified), the cytotoxicity is -2.2%. As for `Cc1ccc(-n2c(SCC(=O)Nc3ccc4c(c3)OCO4)nnc2-c2ccoc2C)cc1`, the figure is 36.3%. The same measure for `CCOC(=O)Cn1nnc(-c2ccc(OCC(C)C)cc2)n1`: -9.5%; for `O=C(CSc1nnc(C2COc3ccccc3O2)o1)N1CCCc2ccccc21` (stereo unspecified): -5.7%; for `CCOC(=O)c1c(NC(=O)CN2CCOCC2)sc2c1CCCC2=O`: 3.3%. With `CCOc1cc(C2NC(=O)NC(C)=C2C(=O)OC(C)CC)cc(Br)c1O` (stereo unspecified), the cytotoxicity is 3.2%.

As to `Cc1cc(=O)[nH]c2ccccc12`, the cytotoxicity was -2.8%. Turning to `COC(=O)C1=C(C)NC(=O)CC1c1ccc(C(=O)OC)cc1` (stereo unspecified), the cytotoxicity is 5.9%. The same measure for `Cc1nn2c(-c3ccc(Cl)cc3Cl)nnc2s1`: -9.3%. As for `C=CCn1cnc2c(c1=O)c1nc3ccccc3nc1n2/N=C/c1cccc(OC)c1OC`, the figure is 46.6%. For the molecule `C=CCN1C(=O)c2ccccc2Sc2ccc(C(=O)N3CCN(C)CC3)cc21`, the cytotoxicity is -17.1%. In the case of `Cc1ccc(S(=O)(=O)c2c(N)n(/N=C/c3ccco3)c3nc4ccccc4nc23)cc1C`, the cytotoxicity was 11.7%. For `CC(NC(=O)Nc1nccs1)(C(F)(F)F)C(F)(F)F`, the cytotoxicity was -4.1%. Turning to `CCOC(=O)Nc1cc(=O)c2ccccc2o1`, the cytotoxicity was 53.2% (active). The same measure for `CCOC(=O)c1ccc(Oc2cc(C)nc(SC)n2)cc1`: 50.9% (active).

Consider `CCC(CC)C(=O)Nc1cc(=O)n(C)c(=O)n1C`, for which the cytotoxicity was -10.5%. As for `CC1CCCCN1S(=O)(=O)c1coc(C(N)=O)c1` (stereo unspecified), the figure is -2.9%; as for `COc1ccc(-n2c(Cc3cccn3C)nnc2SCC(=O)NC2CCCCC2)cc1`, -11.2%; as for `COc1ccccc1-c1cc(C(=O)NCc2ccc(Cl)cc2)no1`, -15.3%. For the molecule `CCn1c(COc2ccccc2C)nnc1SCC(=O)N1CCC(C)CC1`, the cytotoxicity was -9.2%.

With `Cc1c(NC(=O)c2cc(-c3ccccc3)on2)c(=O)n(-c2ccccc2)n1C`, the cytotoxicity is -4.6%. With `CCOC(=O)C1=C(C)NC(SCC(=O)Nc2cc(C)on2)=C(C#N)C1c1cccs1` (stereo unspecified), the cytotoxicity was 10.6%. For the molecule `Cc1nn(-c2ccc(F)cc2F)c2c1-c1nc(N3CCCC3)ncc1CC2`, the cytotoxicity was 3.8%. As for `Cc1ccnc(Sc2nc3c(c(=O)[nH]c(=O)n3C)n2CCCc2ccccc2)n1`, the figure is -9.5%; as for `CCc1ccc2c(c1)C(C)=CC(C)(C)N2`, 3.5%; as for `CCCCCn1c(=NC(C)=O)c(C#N)cc2c(=O)n3ccccc3nc21`, 8.8%. As for `C=CCn1c(N)c(C(=O)OCCC)c2nc3ccccc3nc21`, the figure is 5.2%. As for `Cc1nnc2sc(-c3cc4ccccc4o3)nn12`, the figure is 5.6%. As to `O=C(c1c(Cl)nc2sccn12)N1CCN(c2cccc(Cl)c2)CC1`, the cytotoxicity was 75% (active). As for `N#CC1=C(N)NC(SCc2ccccc2)=C(C#N)C12CCCCC2`, the figure is 72.2% (active); as for `COc1ccccc1C(=O)Oc1cc(N)n(S(=O)(=O)c2ccc(C)cc2)n1`, -1.2%; as for `O=C(Nc1ccc2nc(-c3ccc(Br)o3)[nH]c2c1)c1ccco1`, 44.7%. Regarding `Cn1c(N2CCN(c3ccccn3)CC2)nc2c1c(=O)n(Cc1ccc(Cl)cc1)c(=O)n2C`, the cytotoxicity is 66.4% (active). The same measure for `COc1ccccc1-c1cc(C(=O)NC(C)C)no1`: -2.5%; for `COCCNC(=O)C(c1ccc(Cl)cc1)N(C(=O)CCC(=O)Nc1ccccn1)C1CCCC1` (stereo unspecified): -1.7%.
